The results in this text go back to PubChem BioAssay (NCATS).

Inconclusive results are not listed. A number with no mark means an inactive call. Calls of active or inactive are those of the source. The call rests on the fitted dose curve; in most records, active means well fitted inhibition curve with a large enough effect; inconclusive means small, poorly fitted or top-dose-only effect; inactive means flat fitted curve, though single readings scatter.

Lysine-specific demethylase 5B (Homo sapiens), sequence (Q9UGL1 whole entry, looked up): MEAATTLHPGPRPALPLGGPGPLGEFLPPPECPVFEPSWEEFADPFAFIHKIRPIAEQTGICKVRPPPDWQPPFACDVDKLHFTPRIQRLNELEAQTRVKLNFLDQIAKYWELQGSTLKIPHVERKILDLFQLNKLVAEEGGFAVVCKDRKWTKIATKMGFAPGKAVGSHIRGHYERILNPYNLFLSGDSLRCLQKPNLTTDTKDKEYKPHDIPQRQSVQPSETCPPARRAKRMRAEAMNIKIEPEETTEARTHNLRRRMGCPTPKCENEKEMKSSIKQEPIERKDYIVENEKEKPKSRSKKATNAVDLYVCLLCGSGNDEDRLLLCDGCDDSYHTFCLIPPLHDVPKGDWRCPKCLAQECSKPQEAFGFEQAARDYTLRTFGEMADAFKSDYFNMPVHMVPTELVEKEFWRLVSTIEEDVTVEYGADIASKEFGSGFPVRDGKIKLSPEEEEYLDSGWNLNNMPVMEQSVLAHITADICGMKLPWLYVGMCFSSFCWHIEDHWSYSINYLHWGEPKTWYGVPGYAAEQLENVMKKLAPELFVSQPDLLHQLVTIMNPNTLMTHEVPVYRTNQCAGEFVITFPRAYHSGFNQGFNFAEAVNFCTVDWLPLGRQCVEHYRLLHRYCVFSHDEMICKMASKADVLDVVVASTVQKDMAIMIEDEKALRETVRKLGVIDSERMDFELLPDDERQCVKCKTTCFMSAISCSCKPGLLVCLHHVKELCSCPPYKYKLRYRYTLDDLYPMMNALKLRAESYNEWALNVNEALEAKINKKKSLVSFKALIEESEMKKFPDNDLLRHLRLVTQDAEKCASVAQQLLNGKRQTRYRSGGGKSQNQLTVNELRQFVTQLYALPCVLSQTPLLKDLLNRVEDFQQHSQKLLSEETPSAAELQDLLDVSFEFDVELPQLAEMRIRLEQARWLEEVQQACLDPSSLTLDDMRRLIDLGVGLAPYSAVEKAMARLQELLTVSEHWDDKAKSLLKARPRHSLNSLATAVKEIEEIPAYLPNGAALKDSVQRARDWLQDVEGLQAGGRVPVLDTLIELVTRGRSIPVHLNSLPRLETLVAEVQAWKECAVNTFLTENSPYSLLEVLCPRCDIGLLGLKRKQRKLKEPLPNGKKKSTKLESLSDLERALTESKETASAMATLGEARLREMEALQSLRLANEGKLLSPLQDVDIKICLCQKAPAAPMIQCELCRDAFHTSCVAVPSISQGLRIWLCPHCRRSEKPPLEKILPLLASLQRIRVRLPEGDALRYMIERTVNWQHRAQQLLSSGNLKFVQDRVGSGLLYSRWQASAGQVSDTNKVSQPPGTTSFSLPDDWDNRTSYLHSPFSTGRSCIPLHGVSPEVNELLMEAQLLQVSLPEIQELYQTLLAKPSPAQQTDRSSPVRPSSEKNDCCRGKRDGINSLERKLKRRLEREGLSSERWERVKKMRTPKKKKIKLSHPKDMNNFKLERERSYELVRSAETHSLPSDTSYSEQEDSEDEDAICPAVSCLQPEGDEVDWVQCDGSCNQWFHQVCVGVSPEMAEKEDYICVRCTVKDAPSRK

The assay concerns the target Lysine-specific demethylase 5B (Homo sapiens) (UniProt Q9UGL1). As to the kind of experiment: Optimization screen for KDM5B Histone Demethylases FDH coupled qHTS against the LOPAC library (AID 1347166). Further: 0% is about no effect. The conditions noted are these: KDM5B demethylation, FDH-coupled NADH fluorescence (FDH is formaldehyde dehydrogenase); at 57.5 µM (top of the series). The text has this: Assay Submitter (PI): Qin Yan, Ph.D. (Yale University) and Xiaodong Cheng, Ph.D. (MD Anderson)
This project was funded as part of the NCI NEXT Program and Chemical Biology Consortium (CBC)
The histone demethylases, KDM5A and KDM5B catalyze the demethylation of lysine 4 on histone H3 (H3K4me3/2). They
are overexpressed in a variety of cancers and have been implicated in cancer cell growth, metastasis, drug resistance, and tumor growth. KDM5A is amplified and overexpressed in breast and gastric cancer; and is translocated in leukemia. While KDM5B is highly expressed in human mammary tumors and breast cancer cell lines, but not in normal adult breast tissue. Moreover, knockdown of KDM5B leads to upregulation of tumor suppressor genes, including BRCA1. The goal of this project is to employ qHTS to identify selective small molecule inhibitors of KDM5A/B demethylase activity to better understand the role of KDM5 in cancer and to develop novel therapies.
We employed an FDH-coupled assay previously reported by Sakurai et al. to monitor in vitro KDM5 demethylase activity. Compounds showing dose response inhibition are re-acquired, validated, and tested for non-specific interference with the formaldehyde dehydrogenase (FDH) counterscreen. True inhibitors are validated using an AlphaLisa secondary screen, which employs an H3K4(me2-1)-specific antibody to monitor demethylation of a biotin-tagged H3K4(me3) peptide substrate. Inhibitors are profiled against KDM4A and KDM6A AlphaLisa counterscreens to determine level of demethylase specificity; and against the TruHits counterscreen to eliminate non-specific inhibitory activity on the AlphaLISA detection method. Selective inhibitors identified from the primary and secondary screening are tested in cells using immunofluorescence to monitor global H3K4 tri-methylation as a measure of KDM5A/B inhibition. This assay is run against the NCGC Lopac collection of about 1,200 compounds to evaluate its amenability to quantitative High Throughput Screening (qHTS) platform.
Early Translation Branch (ETB)
National Center for Advancing Translational Sciences (NCATS), Rockville, MD
National Institute of Health (NIH), Bethesda, Maryland
[1] Sakurai, M et al. A miniaturized screen for inhibitors of Jumonji histone demethylases. Mol Biosyst. 2010 Feb;6(2):357-64. doi: 10.1039/b912993f. Epub 2009 Oct 8.
1536-well Black, solid bottom, medium binding assay plate is purchased from Greiner Bio-one. The enzymes (KDM5B) and substrate (H3K4me3/2) are provided by the principal investigators. The buffer for this assay is composed of 50mM HEPES at pH 7.5 with 0.01% Tween-20.
FDH coupled qHTS protocol:
Three microliter enzyme mix (buffer + 200nM KDM5BDeltaAP final concentration) is dispensed into the assay plate using the BioRAPTR Flying Reagent Dispenser (FRD; Beckton-Dickenson). Compound (at various final concentration) and control solution is pin transferred to the assay plate using the Kalypsys 1536-pin tool apparatus. The assay plate is incubated for 10 min at room temperature followed by addition of 1uL substrate mix (buffer + 100uM ascorbic acid, 50uM ferrous ammonium sulfate, 12.5uM H3K4Me3, 25uM a-ketoglutarate, 0.25 mM NAD+, 0.25 U/mL formaldehyde dehydrogenase using the FRD yielding a total reaction volume of 4 uL. Initial fluorescence (Read1) is detected using the PerkinElmer ViewLux plate reader equipped with 340 nm excitation and 450 nm emission filters. The final fluorescence (Read2) signal is obtained after 30 min of room temperature incubation. Delta RFU is calculated (Read2 - Read1) and is used to generated dose response curves
Background: Quantitative high-throughput screening tests each substance at several concentrations.
For `COc1cc(CNC(=O)CCCCCCC(C)C)ccc1O`, the activity, negative = inhibition is -17%.

With `CCCCS(=N)(=O)CC[C@H](N)C(=O)O` (stereo not given in full), the activity, negative = inhibition was -2.9%. With `COc1cc(CC(=O)O)ccc1O` the figure was -5.93%; with `COC1(C2=NCCN2)COc2ccccc2O1` (stereo not given), -3.68%; with `CCCCCCCCCC(=O)NC(CN1CCOCC1)[C@H](O)c1ccccc1` (stereo not given in full), -9.31%.

Consider `CCC1(O)CC2CN(CCc3c([nH]c4ccccc34)[C@@](C(=O)OC)(c3cc4c(cc3OC)N(C=O)C3[C@]45CCN4CC=C[C@@](CC)([C@@H](OC(C)=O)[C@]3(O)C(=O)OC)[C@H]45)C2)C1` (stereo not given in full), for which the activity, negative = inhibition is -9.11%. For `O=C(O)C1=CCCNC1` the value was -1.96%; for `COc1ccccc1N1CCN(CCCCN2C(=O)c3ccccc3C2=O)CC1`, -4.4%; for `NC(N)=NC(N)=Nc1cccc(Cl)c1`, -3.11%.

On to `O=C1OC(=O)C2C3CCC(O3)C12` (stereo not given), for which the activity, negative = inhibition was 3.88%. With `CCSC(=N)N` the figure was -5.42%; with `COc1ccccc1N1CCN(CCCCNC(=O)c2ccc3ccccc3c2)CC1`, -7.43%.

For the compound `CN(C)CCC(c1ccc(Br)cc1)c1ccccn1` (stereo not given), the activity, negative = inhibition was -1.47%. On to `CC[n+]1c(/C=C/C=C2/N(C)c3ccccc3C2(C)C)sc2ccccc21`, for which the activity, negative = inhibition is -25%.

Consider `Brc1c(Br)c(Br)c2[nH]cnc2c1Br`, for which the activity, negative = inhibition was 0.346%.

Take `O=C(O)[C@H]1NCCC[C@H]1C(=O)O`: the activity, negative = inhibition was -4.16%. With `C=CCn1c(=O)c2c(nc(-c3ccc(S(=O)(=O)O)cc3)n2C)n(C)c1=O` the figure was -806% (active); with `Cc1nc2c(OCc3ccccc3)cccn2c1CC#N`, 0.134%; with `CSC(=N)N`, -3.96%. With `CC(C)(C)NCC(O)COc1cccc2[nH]c(=O)[nH]c12` (stereo not given) the figure was -6.87%; with `N[C@H]1CONC1=O`, -4.96%. For `CC(=O)O[C@H]1Cc2ccccc2N(C(N)=O)c2ccccc21` the value was -5.85%; for `N=C(N)c1ccc(N)cc1`, -6.1%. In the case of `CCCn1c(=O)c(C)cn2nc(N)nc12`, the activity, negative = inhibition was -3980% (active). With `Cc1nc2n(c(=O)c1CCN1CCC(c3noc4cc(F)ccc34)CC1)CCCC2O` (stereo not given) the figure was -13.2%; with `COc1ccccc1N1CCN(CCCNc2c(C)c(=O)n(C)c(=O)n2C)CC1`, -1.72%; with `CO/N=C(\C(=O)N[C@@H]1C(=O)N2C(C(=O)O)=C(CSc3nc(=O)c(O)nn3C)CSC12)c1csc(N)n1` (stereo not given in full), -14.3%. For `CC(=O)O[C@H]1CC2(C)[C@@H](C[C@@H](O)[C@H]3[C@@]4(C)CC[C@@H](O)[C@@H](C)[C@@H]4CC[C@@]32C)C1=C(CCC=C(C)C)C(=O)O` (stereo not given in full) the value was -4.8%; for `C[C@H]1CC2C3CCC4=CC(=O)C=C[C@]4(C)[C@@]3(Cl)[C@@H](O)C[C@]2(C)[C@@]1(O)C(=O)CO` (stereo not given in full), -1.11%. For `C=C1C[C@@]23CC[C@H]4[C@@](C)(CCC[C@@]4(C)C(=O)OC4OC(CO)C(O)C(O)C4O)[C@@H]2CC[C@]1(OC1OC(CO)C(O)C(O)C1OC1OC(CO)C(O)C(O)C1O)C3` (stereo not given in full) the value was -7.5%; for `NCC(O)(CS(=O)(=O)O)c1ccc(Cl)cc1` (stereo not given), -2.36%. With `CNCCc1cnc(CCC(c2ccccc2)c2ccccc2)[nH]1`, the activity, negative = inhibition is -15.1%. With `CC(=O)NCCc1c[nH]c2ccc(O)cc12` the figure was -23.2%; with `NC1C=CC=C(C(=O)O)C1` (stereo not given), -9.6%; with `CC1CCN=C(N)S1` (stereo not given), -2.36%. In the case of `N[C@@H](CS(=O)O)C(=O)O`, the activity, negative = inhibition is -4.61%. With `COCc1nc2c([nH]1)c(=O)n(C)c(=O)n2CC(C)C` the figure was -5.87%. `CCN(c1nc(N)c(C(=O)N=C(N)N)nc1Cl)C(C)C`: the activity, negative = inhibition was -3.16%.

As to `NC1(C(=O)O)CCCCC1`, the activity, negative = inhibition was -8.23%. With `C=C1C(=O)O[C@@H]2[C@H]3O[C@]3(C)CCC=C(C)CC[C@@H]12`, the activity, negative = inhibition is -8.83%.
